Data on eight compounds can be found in PubChem BioAssay (NCI).

SMILES strings stand for the structures. This is part of a sample that, as a whole, favours compounds with a hit. Of some 83,000 tested, about 20% had one in any assay.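 96-well plates, one dose, 48 hours. Percent growth reported; active if below 10.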 Unmarked numbers belong to inactive results. Active and inactive are the calls of the source.

What all share (assay): NCI-60 one-dose screen, 48 h (100 = growth as untreated, 0 = no growth, -100 = all killed)
One assay has as its system SK-MEL-2 melanoma. Conditions: 10 µM unless noted.
A further assay has as its system EKVX NSCLC. Conditions: 10 µM unless noted.
For the next assay, the system named is SN12C renal. Conditions: 10 µM unless noted.
For another assay, the system named is TK-10 renal. Conditions: 10 µM unless noted.
The subject of a further assay is ACHN renal. Conditions: 10 µM unless noted.
The test system of another assay is A498 renal. Conditions: 10 µM.
The subject of another assay is HL-60(TB) leukemia. Conditions: 10 µM unless noted.
The test system of another assay is CCRF-CEM leukemia. To be noted: 10 µM unless noted.
The next assay relates to MOLT-4 leukemia. To be noted: 10 µM unless noted.
For the next assay, the system named is SR leukemia. Conditions: 10 µM unless noted.
Another assay deals with OVCAR-8 ovarian. To be noted: 10 µM unless noted.
The next assay deals with OVCAR-5 ovarian. Conditions: 10 µM unless noted.
For another assay, the system named is OVCAR-4 ovarian. To be noted: 10 µM unless noted.
Another assay concerns SK-OV-3 ovarian. To be noted: 10 µM unless noted.
The test system of another assay is IGROV1 ovarian. Conditions: 10 µM unless noted.
The test system of a further assay is OVCAR-3 ovarian. Conditions: 10 µM unless noted.
Another assay relates to HS 578T breast. To be noted: 10 µM unless noted.
Another assay deals with CAKI-1 renal. To be noted: 10 µM unless noted.
Another assay concerns RPMI-8226 leukemia. To be noted: 10 µM unless noted.

As for `COc1ccc(Nc2ccc([N+](=O)[O-])cc2[N+](=O)[O-])cc1CN(CCCl)CCCl`, the growth in the assay with SK-MEL-2 melanoma was 42.9%; in the assay on EKVX NSCLC it was 70.7%; with SN12C renal it was 21.4%; in the assay on TK-10 renal it was 56.7%; in the assay on ACHN renal, 15.2%; in the assay with A498 renal it was 18.5%. For the same compound, the growth in the assay with HL-60(TB) leukemia is -17.7% (active); in the assay on CCRF-CEM leukemia, 2.14% (active); with MOLT-4 leukemia, 0.406% (active); in the assay on SR leukemia, 7.8% (active); in the assay on OVCAR-8 ovarian it was 30.6%; in the assay with OVCAR-5 ovarian, 50.2%. Further, the growth in the assay with OVCAR-4 ovarian is 52.8%; in the assay with SK-OV-3 ovarian, 48.3%; in the assay on IGROV1 ovarian, 32.7%; with OVCAR-3 ovarian, 20%; with HS 578T breast, 66.7%.
Turning to `Clc1cccc(N2COOC3(OOC2)C2CC4CC(C2)CC3C4)c1`, the growth in the assay on SK-MEL-2 melanoma is 98.3%; in the assay with EKVX NSCLC it was 94.2%; with SN12C renal, 76%; in the assay with TK-10 renal, 40.9%; with ACHN renal it was 62.1%; in the assay with CAKI-1 renal, 76.4%. Moreover, the growth in the assay on A498 renal was 110%; in the assay on HL-60(TB) leukemia it was 20.2%; in the assay on CCRF-CEM leukemia, -32.7% (active); in the assay with MOLT-4 leukemia, 77.8%; with SR leukemia, 37.7%; in the assay with OVCAR-8 ovarian, 58.1%. The growth in the assay on OVCAR-5 ovarian is 84.3%; in the assay with OVCAR-4 ovarian, 95.3%; with SK-OV-3 ovarian, 98.1%; in the assay on IGROV1 ovarian it was -54.4% (active); in the assay on OVCAR-3 ovarian it was 19.2%; in the assay on HS 578T breast, 88.6%.
Consider `COC(=O)[C@@H](C)C[C@H](Cc1ccccc1)NC(=O)c1nc([C@@H](C[C@H](C(C)C)N(C)C(=O)[C@@H](NC(=O)[C@H]2CCCCN2C)C(C)C)OC(C)=O)sc1C`, for which the growth in the assay with SK-MEL-2 melanoma was 26.5%; in the assay with EKVX NSCLC, 33.9%; in the assay on SN12C renal it was 18.3%; with TK-10 renal it was 31.1%; with ACHN renal it was 24.5%; with HL-60(TB) leukemia, -43.5% (active). Also, the growth is 7.82% (active) in the assay on CCRF-CEM leukemia; 11.1% in the assay with MOLT-4 leukemia; 4.24% (active) with SR leukemia; 18.2% with RPMI-8226 leukemia; 15% with OVCAR-8 ovarian; 41.4% with OVCAR-5 ovarian. For the same compound, the growth in the assay on OVCAR-4 ovarian is 50.6%; in the assay on SK-OV-3 ovarian, 29.9%; in the assay on IGROV1 ovarian it was 22.7%; in the assay with OVCAR-3 ovarian, -37.8% (active); with HS 578T breast it was 13.7%.
Regarding `CN[C@@]1(c2ccccc2Cl)CCCC[C@@H]1NCC1CCCO1` (stereo partly specified), the growth in the assay with SK-MEL-2 melanoma is 99.7%; in the assay on EKVX NSCLC it was 99.2%; in the assay with SN12C renal it was 96.8%; in the assay with TK-10 renal, 102%; in the assay on ACHN renal, 99.4%; in the assay on CAKI-1 renal, 93.9%. For the same compound, the growth in the assay with A498 renal is 94.4%; in the assay on HL-60(TB) leukemia it was 99.9%; in the assay on CCRF-CEM leukemia, 99.8%; with MOLT-4 leukemia, 111%; in the assay on SR leukemia, 95.2%; in the assay on RPMI-8226 leukemia, 104%. Further, the growth in the assay on OVCAR-8 ovarian is 102%; in the assay with OVCAR-5 ovarian, 97.4%; in the assay on OVCAR-4 ovarian, 93.8%; in the assay with SK-OV-3 ovarian it was 111%; in the assay with OVCAR-3 ovarian, 116%; in the assay on HS 578T breast, 96.3%.
For `Cc1ccc(S(=O)(=O)C(Cl)(Cl)Cl)cc1`, the growth was 97.5% with SK-MEL-2 melanoma; 101% in the assay with EKVX NSCLC; 98.7% in the assay with SN12C renal; 89.5% in the assay on TK-10 renal; 105% with ACHN renal; 87.9% with CAKI-1 renal. The growth was 103% with A498 renal; 91.1% in the assay with HL-60(TB) leukemia; 82.7% in the assay on CCRF-CEM leukemia; 79.6% in the assay with MOLT-4 leukemia; 89.4% with SR leukemia; 96.2% in the assay with OVCAR-8 ovarian. In addition, the growth in the assay on OVCAR-5 ovarian is 96.8%; with OVCAR-4 ovarian, 105%; in the assay on SK-OV-3 ovarian, 82.5%; with IGROV1 ovarian, 99%; in the assay on OVCAR-3 ovarian, 110%; in the assay with HS 578T breast, 96.1%.
`C=C1[C@@H](C)[C@H]2[C@H](Cc3ccccc3)NC(=O)[C@]23[C@@H](O)/C=C/[C@@](C)(O)C(=O)[C@@H](C)C/C=C/[C@H]3[C@@H]1O`: the growth in the assay on SK-MEL-2 melanoma was 65.1%; with EKVX NSCLC it was 57.2%; in the assay on SN12C renal, 66.1%; with TK-10 renal, 39.6%; in the assay with ACHN renal it was 45.6%; with CAKI-1 renal, 52.5%. Moreover, the growth was 73.4% with HL-60(TB) leukemia; 48% with CCRF-CEM leukemia; 61.5% with MOLT-4 leukemia; 64.3% in the assay on SR leukemia; 68.4% in the assay on RPMI-8226 leukemia; 69.3% in the assay with OVCAR-8 ovarian. The growth with OVCAR-5 ovarian was 38.1%; with OVCAR-4 ovarian, 53.7%; in the assay with SK-OV-3 ovarian, 38.1%; in the assay with IGROV1 ovarian, 70.5%; with OVCAR-3 ovarian it was 46.2%; in the assay on HS 578T breast it was -11.7% (active).
With `CC(CO)NC1CCCCC1` (stereo unspecified), the growth in the assay with SK-MEL-2 melanoma is 110%; with EKVX NSCLC, 102%; with SN12C renal, 111%; in the assay on TK-10 renal it was 94.9%; in the assay with ACHN renal it was 109%; in the assay with CAKI-1 renal, 109%. The growth in the assay with A498 renal is 77.6%; in the assay with CCRF-CEM leukemia, 123%; with MOLT-4 leukemia, 98.9%; with SR leukemia, 104%; in the assay on RPMI-8226 leukemia it was 112%; in the assay on OVCAR-8 ovarian, 103%. Further, the growth in the assay on OVCAR-5 ovarian is 102%; in the assay with OVCAR-4 ovarian it was 102%; in the assay with SK-OV-3 ovarian, 111%; in the assay with IGROV1 ovarian, 102%; in the assay with OVCAR-3 ovarian, 115%; in the assay with HS 578T breast, 115%.
`CCOC(=O)[C@@H](C)C[C@H](Cc1ccccc1)NC(=O)c1csc([C@@H](C[C@H](C(C)C)N(C)C(=O)[C@@H](NC(=O)[C@H]2C[C@H](O)CCN2C)C(C)C)OC(C)=O)n1`: the growth in the assay on SK-MEL-2 melanoma is 16.8%; in the assay on EKVX NSCLC, 47.6%; in the assay on SN12C renal it was 20.6%; with TK-10 renal, 38.4%; in the assay with ACHN renal, 19.7%; in the assay with CAKI-1 renal, 30.9%. Further, the growth with CCRF-CEM leukemia was 4.67% (active); in the assay on MOLT-4 leukemia, 11.9%; with SR leukemia, 5.63% (active); with RPMI-8226 leukemia it was 5.82% (active); in the assay on OVCAR-8 ovarian, 14.8%; with OVCAR-5 ovarian it was 41.8%. The growth in the assay with OVCAR-4 ovarian is 35.2%; in the assay on SK-OV-3 ovarian it was 7.61% (active); with IGROV1 ovarian, 20.3%; in the assay on OVCAR-3 ovarian, 5.22% (active); with HS 578T breast it was 19.4%.
